PubChem BioAssay (EPA / NIEHS)
Results filed as inconclusive are left out. Activity calls are given as the source filed them. Rule for the calls: active = hit-call score of the fitted dose curve at least 0.9, where 1 is the maximum; inconclusive = response in the unintended direction; inactive = score below 0.9.

Assays:
[1] = system: 5-hydroxytryptamine receptor 2C (pig); experiment: NVS_GPCR_p5HT2C: NovaScreen (NVS) G Protein-Coupled Receptor Assay for pig Serotonin, 5-Hydroxytryptamine Receptor 2C (5HT2C) (AID 2283288)
How it was run: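 Pig choroid plexus membranes; radioligand competitive binding, filter-based scintillation counting, read 1 h after dosing. Primary screen in duplicate at 25 uM; actives then run as concentration series; loss of signal versus DMSO baseline.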

[2] = molecular target: human Opioid Receptor Mu (Opiate Mu), OPRM1 (gene 4988) (UniProt P35372); experiment: NVS_GPCR_hOpiate_mu: NovaScreen (NVS) G Protein-Coupled Receptor Assay for human Opioid Receptor Mu (Opiate Mu) (AID 2283290);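 note: hits lower bound tracer signal versus DMSO meaning displacement of the ligand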
How it was run: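 Radioligand displacement binding on membranes from CHO cells expressing the receptor, 2.5 h after dosing, filter-based scintillation counting; loss of signal vs DMSO baseline. Screened in duplicate at 25 uM, actives then run in concentration series.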

[3] = molecular target: guinea pig Serotonin, 5-Hydroxytryptamine Receptor 4 (5HT4), HTR4 (gene 100135548) (UniProt O70528); experiment: NVS_GPCR_g5HT4: NovaScreen (NVS) G Protein-Coupled Receptor Assay for guinea pig Serotonin, 5-Hydroxytryptamine Receptor 4 (5HT4) (AID 2283294)
How it was run: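 Guinea pig striatal membranes; radioligand competitive displacement, filtration and scintillation counting after 1 h. Primary screen in duplicate at 25 uM; actives then tested in concentration series; loss of binding signal fitted relative to DMSO.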

[4] = system: rat Adrenergic, Alpha 1B Receptor (Adra1B), gene 24173; experiment: NVS_GPCR_rAdra1B: NovaScreen (NVS) G Protein-Coupled Receptor Assay for rat Adrenergic, Alpha 1B Receptor (Adra1B) (AID 2283297)
How it was run: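 Rat liver membranes, radioligand displacement with filter-based scintillation detection, 1 h incubation. Primary screen in duplicate at 25 uM; actives retested in concentration series; activity relative to DMSO.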

[5] = molecular target: rat Opioid Receptor, Non-selective Sodium (Na+) Binding, Oprm1 (gene 25601) (UniProt P33535); experiment: NVS_GPCR_rOpiate_NonSelectiveNa: NovaScreen (NVS) G Protein-Coupled Receptor Assay for rat Opioid Receptor, Non-selective Sodium (Na+) Binding (AID 2283311)
How it was run: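 Rat forebrain membranes, radioligand displacement with filter scintillation counting, 1.5 h incubation. Screened in duplicate at 25 µM; hits then run in concentration-response up to 50 µM; loss of binding fitted versus DMSO.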

Adra2b (gene 24174) = Adra2b (gene 24174) (UniProt P19328); experiment: NVS_GPCR_rmAdra2B: NovaScreen (NVS) G Protein-Coupled Receptor Assay for hybird cells Adrenergic, Alpha 2B Receptor (Adra2B) (AID 2283306)
How it was run: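 Radioligand filter-binding assay on membrane proteins from neuroglioma/blastoma hybrid cells (rodent), 1 h after dosing; scintillation counting, loss of signal vs DMSO. Primary screen in duplicate at 25 uM, actives then run in concentration series.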

[6] = molecular target: rat Adrenergic, Alpha 1, Non-selective Receptor (Adra1), Adra1a (gene 29412) (UniProt P43140); experiment: NVS_GPCR_rAdra1_NonSelective: NovaScreen (NVS) G Protein-Coupled Receptor Assay for rat Adrenergic, Alpha 1, Non-selective Receptor (Adra1) (AID 2283289)
How it was run: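 Rat forebrain membranes; radioligand displacement read by filter-based scintillation counting 1 h after dosing. Primary screen in duplicate at 25 uM; hits (e.g. ≥30% inhibition) rerun as concentration–response to 50 uM max. Fitted versus DMSO.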

[7] = molecular target: rat Adrenergic, Alpha 1A Receptor (Adra1A), Adra1a (gene 29412) (UniProt P43140); experiment: NVS_GPCR_rAdra1A: NovaScreen (NVS) G Protein-Coupled Receptor Assay for rat Adrenergic, Alpha 1A Receptor (Adra1A) (AID 2283296)
How it was run: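 Rat cortical membranes pretreated with chlorethyl clonidine; competitive radioligand displacement, 1 h. Filter-based scintillation counting. Primary screen in duplicate at 25 uM, actives followed in concentration series.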

[8] = molecular target: rat Adrenergic Receptor, Beta (Adrb), Non-selective Binding, Adrb1 (gene 24925) (UniProt P18090); experiment: NVS_GPCR_rAdrb_NonSelective: NovaScreen (NVS) G Protein-Coupled Receptor Assay for rat Adrenergic Receptor, Beta (Adrb), Non-selective Binding (AID 2283298)
How it was run: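 Non-selective beta-adrenergic radioligand binding in rat cortical membranes, 1 h incubation, filter-based scintillation read-out. Primary screen 25 uM in duplicate; hits retested in concentration-response up to 50 uM, DMSO baseline.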

[9] = molecular target: guinea pig Bradykinin Receptor B2 (BK2), BDKRB2 (gene 100135486) (UniProt O70526); experiment: NVS_GPCR_gBK2: NovaScreen (NVS) G Protein-Coupled Receptor Assay for guinea pig Bradykinin Receptor B2 (BK2) (AID 2283292)
How it was run: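 Radioligand displacement on guinea pig ileum membranes for 1 h, read by filter-based scintillation counting; loss of signal relative to DMSO. Compounds were screened in duplicate at 25 uM, and those passing the threshold were retested in concentration-response up to 50 uM.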

[10] = molecular target: mouse Cholecystokinin, CCK2 Receptor (CCKB), Cckbr (gene 12426) (UniProt P56481); experiment: NVS_GPCR_mCKKBCentral: NovaScreen (NVS) G Protein-Coupled Receptor Assay for mouse Cholecystokinin, CCK2 Receptor (CCKB) (AID 2283293)
How it was run: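 Radioligand displacement binding on mouse forebrain membranes, 2 h exposure, filter-based scintillation counting. Primary screen in duplicate at 25 uM; actives (e.g. ≥30% inhibition) retested in concentration-response up to 50 uM; loss of binding signal relative to DMSO.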

[11] = molecular target: rat Gamma-Aminobutyric Acid Type B Receptor (GABBR), Gabbr1 (gene 81657) (UniProt Q9Z0U4); experiment: NVS_GPCR_rGABBR: NovaScreen (NVS) G Protein-Coupled Receptor Assay for rat Gamma-Aminobutyric Acid Type B Receptor (GABBR) (AID 2283301)
How it was run: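 Radioligand displacement on rat cortical membranes, 1 h, filter-based scintillation counting. Primary screen at 25 uM in duplicate; compounds passing threshold re-tested in concentration-response up to 50 uM; loss of binding fitted against DMSO.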

[12] = molecular target: Metabotropic glutamate receptor 1 (Rattus norvegicus) (UniProt P23385); experiment: NVS_GPCR_rmMGluR1: NovaScreen (NVS) G Protein-Coupled Receptor Assay for rat Glutamate Metabotropic Receptor 1 (MGluR1) (AID 2283305)
How it was run: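 Rat cerebellum membrane preparation, radioligand displacement binding read by filter-based scintillation counting 1 hour after dosing. Initial duplicate single-point screen at 25 uM, then concentration-response up to 50 uM; loss of signal versus DMSO baseline scored.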

[13] = molecular target: rat Neurokinin-3 Receptor (NK3), Tacr3 (gene 24808) (UniProt P16177); experiment: NVS_GPCR_rNK3: NovaScreen (NVS) G Protein-Coupled Receptor Assay for rat Neurokinin-3 Receptor (NK3) (AID 2283310)
How it was run: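 Rat cortical membranes; radioligand binding with filtration and scintillation counting, 2 h after dosing. Primary screen in duplicate at 25 uM, then concentration-response up to 50 uM; loss of binding signal relative to DMSO.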

[14] = molecular target: rat Somatostatin Receptor (SST), Sstr1 (gene 25033) (UniProt P28646); experiment: NVS_GPCR_rSST: NovaScreen (NVS) G Protein-Coupled Receptor Assay for rat Somatostatin Receptor (SST) (AID 2283314)
How it was run: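 Rat forebrain membranes; radioligand displacement read by filter-based scintillation counting 1 h after dosing. Primary screen in duplicate at 25 uM. Actives (e.g., 30% inhibition) were rerun as concentration-response to 50 uM max and fitted against DMSO.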

[15] = molecular target: rat Serotonin, 5-Hydroxytryptamine Receptor (5HT), Non-Selective Binding, Htr1a (gene 24473) (UniProt P19327); experiment: NVS_GPCR_r5HT_NonSelective: NovaScreen (NVS) G Protein-Coupled Receptor Assay for rat Serotonin, 5-Hydroxytryptamine Receptor (5HT), Non-Selective Binding (AID 2283295)
How it was run: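 Radioligand displacement on rat cortical membranes, 1 h incubation, filter-based scintillation counting. Primary duplicates at 25 uM, actives retested in concentration series; loss of signal fitted against DMSO as baseline.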

[16] = molecular target: rat Adrenergic Receptor, Alpha 2 (Adra2), Non-selective Binding, Adra2a (gene 25083) (UniProt P22909); experiment: NVS_GPCR_rAdra2_NonSelective: NovaScreen (NVS) G Protein-Coupled Receptor Assay for rat Adrenergic Receptor, Alpha 2 (Adra2), Non-selective Binding (AID 2283299)
How it was run: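 Rat cortical membranes, radioligand competitive displacement read by filter-based scintillation counting 1.25 hours after dosing. Primary screen in duplicate at 25 uM; actives followed up in concentration series.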

Chain of guinea pig Bradykinin Receptor B2 (BK2), BDKRB2 (gene 100135486) (O70526 whole entry, looked up): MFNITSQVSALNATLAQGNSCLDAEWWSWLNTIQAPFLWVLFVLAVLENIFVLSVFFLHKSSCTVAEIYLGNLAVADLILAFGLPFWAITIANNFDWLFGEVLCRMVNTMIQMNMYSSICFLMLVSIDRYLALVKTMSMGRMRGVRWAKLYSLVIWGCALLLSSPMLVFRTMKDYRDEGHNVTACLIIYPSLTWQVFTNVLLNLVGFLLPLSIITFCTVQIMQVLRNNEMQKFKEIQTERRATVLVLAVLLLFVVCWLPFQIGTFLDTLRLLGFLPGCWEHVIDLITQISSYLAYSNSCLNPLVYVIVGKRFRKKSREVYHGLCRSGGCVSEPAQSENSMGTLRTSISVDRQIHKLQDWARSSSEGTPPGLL
Chain of rat Gamma-Aminobutyric Acid Type B Receptor (GABBR), Gabbr1 (gene 81657) (Q9Z0U4 whole entry, looked up): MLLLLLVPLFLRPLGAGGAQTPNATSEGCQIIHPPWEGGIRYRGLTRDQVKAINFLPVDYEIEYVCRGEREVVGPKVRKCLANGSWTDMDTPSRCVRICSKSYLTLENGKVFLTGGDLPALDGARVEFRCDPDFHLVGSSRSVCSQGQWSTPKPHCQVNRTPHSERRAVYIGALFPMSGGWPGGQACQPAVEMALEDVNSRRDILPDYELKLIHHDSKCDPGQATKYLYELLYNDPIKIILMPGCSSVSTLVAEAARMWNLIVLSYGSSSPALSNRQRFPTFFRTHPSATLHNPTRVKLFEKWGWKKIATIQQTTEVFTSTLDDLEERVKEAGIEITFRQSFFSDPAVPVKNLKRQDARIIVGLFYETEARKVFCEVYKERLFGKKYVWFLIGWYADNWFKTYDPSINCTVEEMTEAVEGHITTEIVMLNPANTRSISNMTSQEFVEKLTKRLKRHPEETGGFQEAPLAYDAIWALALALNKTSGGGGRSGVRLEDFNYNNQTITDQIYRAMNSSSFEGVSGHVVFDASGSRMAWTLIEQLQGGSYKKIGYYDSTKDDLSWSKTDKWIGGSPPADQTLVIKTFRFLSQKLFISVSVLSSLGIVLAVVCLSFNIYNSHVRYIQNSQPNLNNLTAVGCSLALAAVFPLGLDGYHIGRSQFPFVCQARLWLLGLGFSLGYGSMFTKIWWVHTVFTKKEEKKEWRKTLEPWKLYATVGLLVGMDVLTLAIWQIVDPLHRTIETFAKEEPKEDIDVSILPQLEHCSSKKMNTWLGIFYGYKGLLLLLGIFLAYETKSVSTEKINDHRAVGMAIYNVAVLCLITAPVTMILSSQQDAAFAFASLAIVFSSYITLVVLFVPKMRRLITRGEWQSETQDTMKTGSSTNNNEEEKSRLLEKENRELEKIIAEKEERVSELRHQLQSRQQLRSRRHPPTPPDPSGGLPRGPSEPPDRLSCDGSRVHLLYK
Chain of Adra2b (gene 24174) (P19328 whole entry, looked up): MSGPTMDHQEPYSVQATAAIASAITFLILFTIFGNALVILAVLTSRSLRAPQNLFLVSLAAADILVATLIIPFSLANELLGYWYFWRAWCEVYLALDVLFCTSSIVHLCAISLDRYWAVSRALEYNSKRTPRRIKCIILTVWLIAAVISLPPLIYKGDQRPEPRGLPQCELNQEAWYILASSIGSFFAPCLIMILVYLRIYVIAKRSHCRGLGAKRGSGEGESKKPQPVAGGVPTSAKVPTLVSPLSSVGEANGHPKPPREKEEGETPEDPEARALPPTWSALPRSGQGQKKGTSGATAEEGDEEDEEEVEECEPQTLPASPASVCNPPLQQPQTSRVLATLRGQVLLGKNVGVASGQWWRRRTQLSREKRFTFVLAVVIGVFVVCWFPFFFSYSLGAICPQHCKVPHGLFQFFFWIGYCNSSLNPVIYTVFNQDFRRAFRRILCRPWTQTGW
Chain of rat Opioid Receptor, Non-selective Sodium (Na+) Binding, Oprm1 (gene 25601) (P33535 whole entry, looked up): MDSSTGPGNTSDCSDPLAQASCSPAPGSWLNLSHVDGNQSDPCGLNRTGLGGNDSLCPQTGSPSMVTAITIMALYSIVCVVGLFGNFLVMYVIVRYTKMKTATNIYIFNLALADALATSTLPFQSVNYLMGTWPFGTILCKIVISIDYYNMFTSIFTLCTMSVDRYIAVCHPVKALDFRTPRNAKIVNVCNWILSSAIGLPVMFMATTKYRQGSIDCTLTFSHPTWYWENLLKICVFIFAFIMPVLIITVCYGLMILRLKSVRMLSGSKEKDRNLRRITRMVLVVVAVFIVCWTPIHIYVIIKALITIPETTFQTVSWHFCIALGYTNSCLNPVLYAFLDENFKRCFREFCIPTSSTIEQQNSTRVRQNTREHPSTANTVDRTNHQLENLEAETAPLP
Chain of human Opioid Receptor Mu (Opiate Mu), OPRM1 (gene 4988) (P35372 whole entry, looked up): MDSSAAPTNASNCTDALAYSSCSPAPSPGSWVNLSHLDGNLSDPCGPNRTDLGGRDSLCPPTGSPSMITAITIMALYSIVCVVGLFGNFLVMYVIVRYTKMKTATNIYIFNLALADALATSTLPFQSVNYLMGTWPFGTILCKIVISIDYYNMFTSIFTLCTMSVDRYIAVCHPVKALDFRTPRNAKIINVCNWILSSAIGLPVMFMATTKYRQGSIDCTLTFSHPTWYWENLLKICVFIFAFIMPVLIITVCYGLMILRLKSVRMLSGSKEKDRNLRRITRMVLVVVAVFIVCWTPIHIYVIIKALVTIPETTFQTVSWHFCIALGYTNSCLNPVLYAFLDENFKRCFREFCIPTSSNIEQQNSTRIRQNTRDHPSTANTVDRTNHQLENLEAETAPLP
Chain of guinea pig Serotonin, 5-Hydroxytryptamine Receptor 4 (5HT4), HTR4 (gene 100135548) (O70528 whole entry, looked up): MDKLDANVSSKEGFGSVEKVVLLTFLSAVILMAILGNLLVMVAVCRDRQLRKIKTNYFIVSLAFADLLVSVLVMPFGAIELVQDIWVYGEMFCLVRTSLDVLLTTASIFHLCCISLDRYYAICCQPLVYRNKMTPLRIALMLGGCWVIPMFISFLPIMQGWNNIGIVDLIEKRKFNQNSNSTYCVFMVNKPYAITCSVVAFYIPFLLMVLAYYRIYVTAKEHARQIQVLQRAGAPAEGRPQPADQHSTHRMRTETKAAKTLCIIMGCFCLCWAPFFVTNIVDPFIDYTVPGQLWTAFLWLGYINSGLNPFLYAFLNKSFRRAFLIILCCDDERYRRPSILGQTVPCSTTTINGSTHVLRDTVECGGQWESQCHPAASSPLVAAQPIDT
Chain of rat Adrenergic, Alpha 1A Receptor (Adra1A), Adra1a (gene 29412) (P43140 whole entry, looked up): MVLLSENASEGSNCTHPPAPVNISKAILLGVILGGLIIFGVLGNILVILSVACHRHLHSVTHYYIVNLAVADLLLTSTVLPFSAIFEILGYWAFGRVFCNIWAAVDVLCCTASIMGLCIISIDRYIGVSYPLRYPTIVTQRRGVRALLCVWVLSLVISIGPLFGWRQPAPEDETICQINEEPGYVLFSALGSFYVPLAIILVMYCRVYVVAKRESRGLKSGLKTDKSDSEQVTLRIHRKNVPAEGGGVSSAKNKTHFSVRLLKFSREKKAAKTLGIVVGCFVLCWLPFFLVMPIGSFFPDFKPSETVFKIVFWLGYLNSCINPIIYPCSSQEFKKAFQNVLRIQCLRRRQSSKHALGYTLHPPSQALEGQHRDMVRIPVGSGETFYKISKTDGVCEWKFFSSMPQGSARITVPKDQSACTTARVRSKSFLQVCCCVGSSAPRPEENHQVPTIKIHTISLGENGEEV
Chain of rat Neurokinin-3 Receptor (NK3), Tacr3 (gene 24808) (P16177 whole entry, looked up): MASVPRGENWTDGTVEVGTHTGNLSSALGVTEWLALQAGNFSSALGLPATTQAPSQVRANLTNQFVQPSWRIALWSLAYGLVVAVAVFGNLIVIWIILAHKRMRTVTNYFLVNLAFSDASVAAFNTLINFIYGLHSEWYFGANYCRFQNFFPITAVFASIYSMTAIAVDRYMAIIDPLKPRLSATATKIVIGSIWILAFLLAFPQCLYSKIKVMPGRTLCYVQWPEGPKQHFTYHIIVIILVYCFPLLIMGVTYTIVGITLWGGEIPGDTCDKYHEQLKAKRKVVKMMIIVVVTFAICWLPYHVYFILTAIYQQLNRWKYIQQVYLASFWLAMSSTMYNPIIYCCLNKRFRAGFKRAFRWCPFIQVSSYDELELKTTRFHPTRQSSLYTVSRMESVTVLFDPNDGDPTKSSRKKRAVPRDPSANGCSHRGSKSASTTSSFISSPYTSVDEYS
Chain of rat Adrenergic Receptor, Alpha 2 (Adra2), Non-selective Binding, Adra2a (gene 25083) (P22909 whole entry, looked up): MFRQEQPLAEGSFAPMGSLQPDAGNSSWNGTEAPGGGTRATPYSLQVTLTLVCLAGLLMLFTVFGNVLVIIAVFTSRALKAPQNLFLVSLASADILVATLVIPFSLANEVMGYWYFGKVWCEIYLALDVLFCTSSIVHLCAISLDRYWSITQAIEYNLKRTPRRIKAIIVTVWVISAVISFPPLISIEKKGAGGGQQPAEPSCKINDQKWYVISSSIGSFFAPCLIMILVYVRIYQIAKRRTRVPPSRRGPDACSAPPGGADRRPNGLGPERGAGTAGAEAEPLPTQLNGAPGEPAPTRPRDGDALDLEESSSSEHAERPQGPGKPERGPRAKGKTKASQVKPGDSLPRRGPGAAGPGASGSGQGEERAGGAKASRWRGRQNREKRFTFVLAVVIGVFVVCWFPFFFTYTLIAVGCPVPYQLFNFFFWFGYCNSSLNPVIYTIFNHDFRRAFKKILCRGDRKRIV
Chain of rat Somatostatin Receptor (SST), Sstr1 (gene 25033) (P28646 whole entry, looked up): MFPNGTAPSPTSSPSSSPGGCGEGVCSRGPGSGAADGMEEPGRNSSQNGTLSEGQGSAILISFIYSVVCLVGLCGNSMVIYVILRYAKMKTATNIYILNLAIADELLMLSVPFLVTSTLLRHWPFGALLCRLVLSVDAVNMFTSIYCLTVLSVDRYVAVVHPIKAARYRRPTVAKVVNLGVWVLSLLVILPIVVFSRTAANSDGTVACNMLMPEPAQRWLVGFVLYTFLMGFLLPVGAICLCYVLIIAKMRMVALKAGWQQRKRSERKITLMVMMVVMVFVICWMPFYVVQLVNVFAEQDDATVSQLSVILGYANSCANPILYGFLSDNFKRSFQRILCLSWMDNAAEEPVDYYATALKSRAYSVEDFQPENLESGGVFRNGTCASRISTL

C=CCc1cc(S(=O)(=O)c2ccc(O)c(CC=C)c2)ccc1O
AC50 [1]: 7.68 µM (active) | AC50 [2]: 4.83 µM (active) | AC50 [3]: 10 µM (active) | outcome [4]: inactive | AC50 [5]: 16.1 µM (active)

CCCCCCCC/C=C\CCCCCCCC(=O)OC[C@@H](O)[C@H]1OC[C@H](O)[C@H]1O
outcome [2]: inactive | outcome (Adra2b (gene 24174)): inactive

Cc1ccc(S(=O)(=O)NC(=O)NN2CCCCCC2)cc1
outcome [3]: inactive

CCc1ccc(O)c(C(C)(C)C)c1
outcome [6]: inactive | outcome [7]: inactive

NC(=O)NN=Cc1ccc([N+](=O)[O-])o1
outcome [8]: inactive

CC(C)C(=O)Nc1ccc([N+](=O)[O-])c(C(F)(F)F)c1
outcome [1]: inactive | AC50 [3]: 6.71 µM (active)

OC(Cn1cncn1)(Cn1cncn1)c1ccc(F)cc1F
outcome [5]: inactive

CCCCCCCCCC
outcome [1]: inactive | outcome [2]: inactive | outcome [9]: inactive | outcome [10]: inactive | outcome [3]: inactive | outcome [4]: inactive | outcome [11]: inactive | outcome [12]: inactive | outcome (Adra2b (gene 24174)): inactive | outcome [13]: inactive | AC50 [14]: 2.19 µM (active)

c1ccc2cc3ccccc3cc2c1
outcome [2]: inactive

CCCCOC(=O)c1ccccc1
outcome [3]: inactive

O=C(O)[C@H](O)[C@@H](O)C(=O)O
outcome [2]: inactive

c1ccc(C(O[C@@H]2CCCN(CCc3ccc4c(c3)OCO4)C2)c2ccccc2)cc1
AC50 [1]: 5.08 µM (active) | AC50 [2]: 5.65 µM (active) | outcome [9]: inactive | AC50 [3]: 3.4 µM (active) | AC50 [15]: 5.63 µM (active) | AC50 [7]: 11.3 µM (active) | AC50 [4]: 17 µM (active) | AC50 [16]: 19.5 µM (active) | outcome [11]: inactive | AC50 (Adra2b (gene 24174)): 7.75 µM (active) | AC50 [5]: 6.18 µM (active) | AC50 [14]: 14.6 µM (active)

O=c1[nH]cnc2c1ncn2[C@H]1CC[C@@H](CO)O1
outcome [15]: inactive | outcome [11]: inactive

CNC(C)=O
outcome [9]: inactive

C=CN1CCCC1=O
outcome [2]: inactive

CCCCCCCCCCCCCCO
outcome [2]: inactive

OCC(CO)(CO)CO
outcome [13]: inactive

CCCCCCCCN(C)C
outcome [16]: inactive | outcome (Adra2b (gene 24174)): inactive
